According to PubChem BioAssay:
Inconclusive results are not listed. Calls of active or inactive are those of the source.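 Rule for the calls, unless noted: active = inhibition above the screen-wide mean plus 3 SD, about 51%; inactive = the rest.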

What was measured:
[1] = yeast TOR pathway RPL19A-GFP modulators, primary screen, cell-based, S. cerevisiae, multiplex flow cytometry (AID 1862; in the data active = percent of DMSO control GFP below about 86%;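 note: lower values mimic rapamycin by blocking the RPL19A rise seen in DMSO cells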); settings: S. cerevisiae RPL19A-GFP strain, flow cytometry fluorescence, 3 h; at 10 µM; stronger effect = lower value
[2] = modulators of MEP2-GFP levels in yeast, primary screen, S. cerevisiae, multiplex flow cytometry (AID 1867;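 active = GFP response, as percent of the DMSO control, above the screen-wide mean plus 3 SD, about 139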;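 note: median GFP channel fluorescence of barcode-gated MEP2-GFP cells measured by flow cytometry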); settings: S. cerevisiae MEP2-GFP strain, 3 h, at 10 µM, stronger effect = higher value, 100% means same as DMSO wells
[3] = modulators of CIT2-GFP expression in yeast, primary screen, S. cerevisiae, GFP fusion, multiplex flow cytometry (AID 1870;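 active = percent response above a set limit, the screen-wide mean plus 3 SD, cut at about 130% in these data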;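 note: barcoded CIT2-GFP strain pooled with four other GFP strains with rapamycin as positive control; median GFP fluorescence per well over plate mean of DMSO wells so 100% = DMSO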); settings: 3 h, at 10 µM, stronger effect = higher value
[4] = modulators of LAP4-GFP expression in yeast, primary screen, S. cerevisiae, multiplex flow cytometry (AID 1873;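 active = GFP signal, as percent of the solvent control, above the screen mean plus 3 SD, about 149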); settings: 3 h, at 10 µM, stronger effect = higher value
[5] = modulators of AGP1-GFP expression in yeast TOR pathway, primary screen, cell-based, multiplex flow cytometry, S. cerevisiae (AID 1887;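 active = GFP signal above the screen-wide mean plus 3 SD, that is over about 124.5% of the solvent control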;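 note: AGP1-GFP fusion strain of S. cerevisiae within a five-strain barcoded multiplex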); settings: 3 h, at 10 µM, stronger effect = higher value
[6] = RPL19A-GFP modulators, yeast TOR pathway, confirmation, cell-based, S. cerevisiae, flow cytometry, cherry picks, mother/daughter gates (AID 2270;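 active = GFP response below 50% of the DMSO control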); settings: S. cerevisiae RPL19A-GFP strain, 3 h, at 10 µM, stronger effect = lower value, 100 = same GFP as DMSO wells
[7] = LAP4-GFP expression modulators in yeast, confirmation, cell-based, cherry picks, flow cytometry, mother/daughter gates (AID 2271;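 active = GFP response above 150% of the DMSO control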;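 note: ratio of sample to DMSO plate mean so 100% equals DMSO level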); settings: S. cerevisiae LAP4-GFP strain, 3 h, at 10 µM, stronger effect = higher value, 100 means same as DMSO control
[8] = modulators of MEP2-GFP levels in yeast, confirmation, S. cerevisiae, flow cytometry GFP, cherry picks (AID 2272;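 active = GFP response above 150% of the DMSO control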;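 note: ratio of well signal to plate DMSO mean so 100% equals DMSO level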); settings: S. cerevisiae MEP2-GFP strain, 3 h, at 10 µM, stronger effect = higher value
[9] = modulators of CIT2-GFP expression in yeast, confirmation, S. cerevisiae, GFP fusion, cherry picks, mother/daughter gates (AID 2274;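 active = GFP response above 150% of the DMSO level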); settings: S. cerevisiae CIT2-GFP strain, flow cytometry, 3 h, at 10 µM, stronger effect = higher value
[10] = inhibitors of CD8+ T cell-vesicle binding, pilot screen, LFA-1/ICAM-1 modulator project, MLPCN validation set, flow cytometry (AID 2523;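 active = response below a set limit, under 55% cells CD8-positive and vesicle-bound, and CD8 cells' 90th-percentile brightness under 279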;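 for vesicle binding response: mean PE anti-B7-1 fluorescence of CD8+ cells relative to row control; 100% = QL9-loaded vesicles with DMSO vehicle in the same plate row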); settings: 2C mouse CD8+ T cells, at 7 µM, stronger effect = lower value; double positive events: measured here: CD8+/vesicle+ event percentage
[11] = target: Integrin beta-1 (Homo sapiens) + Integrin alpha-4 (Homo sapiens) (UniProt P13612+P05556); assay: inhibition of HUTS-21 binding to VLA-4, pilot screen, VLA-4 allosteric modulator project, U937 cells, HUTS-21 mAb, flow cytometry, validation set (AID 2674;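 active = inhibition above 50%, about 3 SD of the validation set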;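 note: antibody binding induced by the VLA-4 ligand LDV present at three times its Kd; 0% = LDV ligand with antibody and no compound and 100% = antibody without LDV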); settings: HUTS-21 LIBS mAb binding, at 6.7 µM, stronger effect = higher value, binding induced by LDV ligand
Chain of Integrin beta-1 (Homo sapiens) + Integrin alpha-4 (Homo sapiens) (P05556 whole entry, looked up): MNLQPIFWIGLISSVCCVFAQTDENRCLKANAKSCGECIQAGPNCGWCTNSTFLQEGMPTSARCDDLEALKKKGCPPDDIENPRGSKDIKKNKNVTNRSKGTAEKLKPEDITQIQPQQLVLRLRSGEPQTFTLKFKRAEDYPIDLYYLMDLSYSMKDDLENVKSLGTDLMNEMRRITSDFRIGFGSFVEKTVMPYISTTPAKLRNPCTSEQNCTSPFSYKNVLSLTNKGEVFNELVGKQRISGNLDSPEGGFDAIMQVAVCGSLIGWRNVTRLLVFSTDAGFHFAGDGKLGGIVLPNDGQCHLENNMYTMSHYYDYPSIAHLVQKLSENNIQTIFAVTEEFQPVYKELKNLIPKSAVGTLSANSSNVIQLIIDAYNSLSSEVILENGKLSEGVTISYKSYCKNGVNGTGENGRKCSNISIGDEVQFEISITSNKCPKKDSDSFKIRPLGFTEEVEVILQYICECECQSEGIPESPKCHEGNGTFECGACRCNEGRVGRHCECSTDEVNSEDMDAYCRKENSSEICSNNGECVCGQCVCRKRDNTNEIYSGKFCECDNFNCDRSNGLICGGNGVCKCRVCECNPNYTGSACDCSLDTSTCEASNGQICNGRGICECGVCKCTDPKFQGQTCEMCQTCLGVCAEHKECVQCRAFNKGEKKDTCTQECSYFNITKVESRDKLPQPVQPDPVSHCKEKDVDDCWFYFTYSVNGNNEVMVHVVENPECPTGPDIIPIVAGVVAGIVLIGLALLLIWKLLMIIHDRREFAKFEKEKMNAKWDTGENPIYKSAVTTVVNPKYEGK
Chain of Integrin beta-1 (Homo sapiens) + Integrin alpha-4 (Homo sapiens) (P13612 whole entry, looked up): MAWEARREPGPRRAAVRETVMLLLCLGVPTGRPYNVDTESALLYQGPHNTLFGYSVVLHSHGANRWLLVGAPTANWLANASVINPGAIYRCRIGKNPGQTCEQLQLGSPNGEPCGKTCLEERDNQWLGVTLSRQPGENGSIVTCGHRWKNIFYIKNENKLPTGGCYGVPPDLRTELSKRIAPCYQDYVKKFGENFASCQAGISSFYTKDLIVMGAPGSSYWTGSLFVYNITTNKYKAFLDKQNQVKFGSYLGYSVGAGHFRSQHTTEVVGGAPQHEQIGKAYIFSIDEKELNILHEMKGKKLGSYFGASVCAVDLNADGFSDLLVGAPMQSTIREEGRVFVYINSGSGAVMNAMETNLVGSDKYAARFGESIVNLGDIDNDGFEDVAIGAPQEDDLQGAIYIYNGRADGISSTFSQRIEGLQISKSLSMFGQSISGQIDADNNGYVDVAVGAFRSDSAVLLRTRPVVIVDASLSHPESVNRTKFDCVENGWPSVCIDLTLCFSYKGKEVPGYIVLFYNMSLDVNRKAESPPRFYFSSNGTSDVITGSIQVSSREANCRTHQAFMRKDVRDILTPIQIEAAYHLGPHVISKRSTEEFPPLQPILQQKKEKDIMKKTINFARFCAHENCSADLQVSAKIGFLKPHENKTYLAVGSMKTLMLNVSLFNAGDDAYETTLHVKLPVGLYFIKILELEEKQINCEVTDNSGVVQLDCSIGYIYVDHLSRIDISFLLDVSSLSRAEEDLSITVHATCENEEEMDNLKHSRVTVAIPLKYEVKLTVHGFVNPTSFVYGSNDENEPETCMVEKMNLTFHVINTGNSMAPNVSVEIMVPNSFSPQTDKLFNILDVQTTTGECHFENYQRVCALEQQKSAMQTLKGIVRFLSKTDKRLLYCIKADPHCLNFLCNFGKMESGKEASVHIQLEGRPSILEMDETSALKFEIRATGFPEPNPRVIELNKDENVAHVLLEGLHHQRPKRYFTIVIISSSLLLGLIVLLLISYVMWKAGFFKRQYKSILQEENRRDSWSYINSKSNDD

[12] = superoxide lowering in aged yeast cells, pilot screen, validation compound set (AID 2706;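 active = superoxide response below 65% of plate, a cut near 3 SD across the whole screen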;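 note: yeast exposed to compound for one week at 30 degrees C before staining; 100% = mean of all compound wells on the same plate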); settings: S. cerevisiae aging, superoxide DHE fluorescence; at 10 µM; stronger effect = lower value
[13] = target: Beta-adrenergic receptor kinase 1 (Homo sapiens) (UniProt P25098); assay: GRK2 binders displacing RNA aptamer, biochemical, validation, human GRK2, bead flow cytometry (AID 488806;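 active = aptamer binding inhibition above 30%, about 3 SD of noise from non-fluorescent compounds; inactive = inhibition at or below 30%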); settings: bead-bound GRK2, FAM-aptamer displacement, at 10 µM, stronger effect = higher value
Chain of Beta-adrenergic receptor kinase 1 (Homo sapiens) (P25098 whole entry, looked up): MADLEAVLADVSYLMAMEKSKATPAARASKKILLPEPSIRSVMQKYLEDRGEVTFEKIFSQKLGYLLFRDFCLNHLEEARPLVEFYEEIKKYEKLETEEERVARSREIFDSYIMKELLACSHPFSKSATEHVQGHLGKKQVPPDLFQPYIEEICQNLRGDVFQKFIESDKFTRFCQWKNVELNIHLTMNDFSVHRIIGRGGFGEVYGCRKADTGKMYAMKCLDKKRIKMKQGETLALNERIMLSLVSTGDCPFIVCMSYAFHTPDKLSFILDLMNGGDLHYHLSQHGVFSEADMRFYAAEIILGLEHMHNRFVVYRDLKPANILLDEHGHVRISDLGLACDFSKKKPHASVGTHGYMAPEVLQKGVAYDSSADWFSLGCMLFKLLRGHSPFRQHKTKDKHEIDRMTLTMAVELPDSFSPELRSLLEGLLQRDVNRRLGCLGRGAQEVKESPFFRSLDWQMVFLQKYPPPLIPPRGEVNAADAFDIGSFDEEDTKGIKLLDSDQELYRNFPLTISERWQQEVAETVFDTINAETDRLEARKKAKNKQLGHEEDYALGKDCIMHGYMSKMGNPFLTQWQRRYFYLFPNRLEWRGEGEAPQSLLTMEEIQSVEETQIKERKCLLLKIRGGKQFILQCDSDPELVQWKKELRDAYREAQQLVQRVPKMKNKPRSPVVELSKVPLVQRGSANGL

[14] = target: Beta-2 adrenergic receptor (Homo sapiens) (UniProt P07550); assay: beta2AR agonists driving receptor internalization, pilot screen, cell-based, FAP fluorogen, flow cytometry, validation set (AID 504459;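 active = percent response above 42, roughly 3 SD of non-fluorescent test compounds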;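 note: agonist-driven loss of surface beta2AR via internalization measured by FAP dye flow cytometry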); settings: Am2.2-beta2AR cells, FAP surface receptor flow cytometry; at 10 µM; stronger effect = higher value
Chain of Beta-2 adrenergic receptor (Homo sapiens) (P07550 whole entry, looked up): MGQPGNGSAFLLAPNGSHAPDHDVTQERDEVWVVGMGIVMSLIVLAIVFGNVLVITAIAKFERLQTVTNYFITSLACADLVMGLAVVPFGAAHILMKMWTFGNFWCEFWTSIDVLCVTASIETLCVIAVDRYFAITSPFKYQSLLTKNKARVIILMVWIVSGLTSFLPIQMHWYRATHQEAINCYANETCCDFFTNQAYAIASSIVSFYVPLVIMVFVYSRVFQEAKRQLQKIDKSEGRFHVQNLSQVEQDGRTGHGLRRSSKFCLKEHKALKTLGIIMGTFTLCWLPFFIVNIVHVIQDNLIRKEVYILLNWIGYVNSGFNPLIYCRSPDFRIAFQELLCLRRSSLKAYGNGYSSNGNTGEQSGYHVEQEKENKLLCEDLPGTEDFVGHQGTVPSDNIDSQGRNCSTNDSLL

[15] = target: AP-2 complex subunit beta (Homo sapiens) (UniProt P63010); assay: inhibitors of arrestin peptide binding to AP2, pilot screen, biochemical, validation set, GST-AP2 beads, flow cytometry (AID 504541;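 active = inhibition above 54%, about 3 SD of non-fluorescent compounds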;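 note: AP2 carries R879A mutation and is captured from E. coli lysate; bead-bound FITC arrestin peptide fluorescence measuring arrestin peptide binding to AP2; 0% = DMSO wells and 100% = excess unlabeled arrestin peptide control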); settings: FITC arrestin peptide, at 10 µM, stronger effect = higher value, AP2 beta2 appendage fragment, R879A mutant
Chain of AP-2 complex subunit beta (Homo sapiens) (P63010 whole entry, looked up, the tested form may be a part, one chain of several): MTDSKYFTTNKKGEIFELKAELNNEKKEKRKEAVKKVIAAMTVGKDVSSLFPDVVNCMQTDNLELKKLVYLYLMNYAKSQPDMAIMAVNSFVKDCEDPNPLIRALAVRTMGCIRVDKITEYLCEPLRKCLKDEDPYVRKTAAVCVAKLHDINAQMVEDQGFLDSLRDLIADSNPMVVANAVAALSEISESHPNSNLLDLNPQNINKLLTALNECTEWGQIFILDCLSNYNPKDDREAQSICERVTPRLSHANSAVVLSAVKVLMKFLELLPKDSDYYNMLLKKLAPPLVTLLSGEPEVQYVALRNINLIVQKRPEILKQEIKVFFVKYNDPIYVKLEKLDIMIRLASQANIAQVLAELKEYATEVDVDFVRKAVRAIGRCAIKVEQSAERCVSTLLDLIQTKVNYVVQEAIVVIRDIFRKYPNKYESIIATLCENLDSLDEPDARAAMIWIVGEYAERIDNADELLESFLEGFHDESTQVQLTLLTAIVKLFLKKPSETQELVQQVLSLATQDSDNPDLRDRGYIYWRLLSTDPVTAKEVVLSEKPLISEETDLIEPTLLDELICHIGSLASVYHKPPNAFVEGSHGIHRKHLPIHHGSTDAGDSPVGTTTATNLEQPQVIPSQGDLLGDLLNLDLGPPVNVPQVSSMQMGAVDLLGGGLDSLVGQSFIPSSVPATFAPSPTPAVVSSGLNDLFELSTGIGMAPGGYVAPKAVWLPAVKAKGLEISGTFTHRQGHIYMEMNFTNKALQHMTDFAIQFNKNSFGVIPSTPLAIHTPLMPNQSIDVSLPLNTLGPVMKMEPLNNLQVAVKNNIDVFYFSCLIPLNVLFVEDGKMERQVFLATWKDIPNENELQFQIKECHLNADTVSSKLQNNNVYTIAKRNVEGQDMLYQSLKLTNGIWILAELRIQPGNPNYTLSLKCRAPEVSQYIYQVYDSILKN

[16] = yeast V-ATPase proton transport modulators, S. cerevisiae, pHLuorin, HTS validation (AID 504600; in the data active = response above about 15%;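 note: plate controls were DMSO for no effect and reference compound for full effect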); settings: S. cerevisiae pHLuorin cytosolic pH, at 10 µM, stronger effect = higher value
[17] = tested on: anti-desmoglein-3 scFv antibody binding to human DSG3; assay: inhibitors of anti-DSG3 scFv binding to DSG3, pilot screen, biochemical, validation compound set, bead-based, flow cytometry (AID 588368;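 active = binding below the plate cutoff, the plate median minus 3 SD, with a reading above zero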;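 note: signal is the median channel fluorescence of bead-bound GFP antibody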); settings: Protein G beads, DSG3-Fc, scFv-GFP binding, at 10 µM, stronger effect = lower value
[18] = inhibitors of fungal efflux pumps CDR1, CDR2, MDR1, pilot screen, validation compound set, multiplex, phenotypic (AID 588506;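 active = efflux inhibition above 0.42, the validation set average plus 4 SD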;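 note: Nile Red retained in cells so higher fluorescence means more efflux inhibition; 0 = negative control wells and 1 = enniatin B 25 µM full block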); settings: S. cerevisiae pump-expressing triplex, Nile Red efflux flow cytometry; at 10 µM; stronger effect = higher value; the pumps come from Candida albicans
[19] = target: ATP-binding cassette sub-family B member 6 (Homo sapiens) (UniProt Q9NP58); assay: ABCB6 transporter inhibitors, pilot screen, K562-ABCB6 cells, flow cytometry, validation set (AID 588550); settings: K562-ABCB6 porphyrin accumulation, 1 h, at 10 µM, stronger effect = higher value;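 note: 0% = DMSO wells and 100% = benzethonium chloride 70 µM positive control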
Chain of ATP-binding cassette sub-family B member 6 (Homo sapiens) (Q9NP58 whole entry, looked up): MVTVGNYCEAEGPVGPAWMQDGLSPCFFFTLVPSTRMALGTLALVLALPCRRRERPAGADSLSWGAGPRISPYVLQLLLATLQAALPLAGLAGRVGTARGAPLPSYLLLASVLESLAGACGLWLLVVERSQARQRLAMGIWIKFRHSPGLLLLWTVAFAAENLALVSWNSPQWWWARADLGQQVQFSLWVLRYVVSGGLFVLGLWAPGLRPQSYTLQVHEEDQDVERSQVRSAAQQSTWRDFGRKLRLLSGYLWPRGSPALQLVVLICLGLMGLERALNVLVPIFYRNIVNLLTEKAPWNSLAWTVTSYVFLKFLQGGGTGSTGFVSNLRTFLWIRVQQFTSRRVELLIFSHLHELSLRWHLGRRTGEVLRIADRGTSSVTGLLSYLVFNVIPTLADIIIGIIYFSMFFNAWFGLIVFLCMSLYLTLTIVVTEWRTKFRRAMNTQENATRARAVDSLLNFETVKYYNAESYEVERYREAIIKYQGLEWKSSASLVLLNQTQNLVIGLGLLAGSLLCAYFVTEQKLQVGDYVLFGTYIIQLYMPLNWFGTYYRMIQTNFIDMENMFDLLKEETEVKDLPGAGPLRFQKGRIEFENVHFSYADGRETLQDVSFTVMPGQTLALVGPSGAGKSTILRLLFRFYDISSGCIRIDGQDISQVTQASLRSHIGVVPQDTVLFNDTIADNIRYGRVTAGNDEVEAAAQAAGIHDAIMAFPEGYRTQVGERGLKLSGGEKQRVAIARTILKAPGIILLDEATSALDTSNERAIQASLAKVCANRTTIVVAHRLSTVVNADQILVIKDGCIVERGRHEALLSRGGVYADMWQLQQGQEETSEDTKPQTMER

[20] = promoters of myeloid differentiation in arrested cells, primary screen, cell-based, GFP/MAC1 double positive, flow cytometry, validation set (AID 588685;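 active = differentiation response of at least 50%, scaled between solvent and reference control, from cells with both markers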;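 note: compound exposure lasts four days before antibody staining and flow analysis; 0% = DMSO wells and 100% = 5 µM fulvestrant positive control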); settings: ER-HoxA9 marrow cells, stronger effect = higher value, normalized: vehicle 0, fulvestrant 100
[21] = measured here: daughter cell gate
[22] = measured here: mother cell gate
[23] = measured here: daughter cell gate response
[24] = measured here: mother cell gate response

O=C(NCCN1CCN(c2ccccc2)CC1)c1cccc(Br)c1
100%: GFP response, % of DMSO [9, 21]
98%: GFP response vs DMSO [6, 21]
active: GFP response vs DMSO [2] 158% | vesicle binding response [10] 59.1%
96.5%: GFP response relative to DMSO [7, 24]
41.8%: double positive events [10]
97.4%: GFP response vs DMSO [6, 22]
101%: GFP response relative to DMSO [7, 23] | GFP response, % of DMSO [9, 22]
inactive: percent of DMSO control GFP [1] 91.3% | percent response of DMSO control [3] 107% | GFP response vs DMSO [4] 88.6% | GFP response, % of DMSO [5] 91.5% | GFP response vs DMSO [6] 97% | GFP response relative to DMSO [7] 97.7% | GFP response vs DMSO [8] 102% | GFP response, % of DMSO [9] 102% | inhibition [11] 17.1% | superoxide response (% of plate) [12] 104% | aptamer binding inhibition [13] 0% | response [14] -3.55% | inhibition [15] 13.8% | response [16] -7.18% | binding (% of control) [17] 103% | efflux inhibition (fraction of control) [18] 0.05 | inhibition [19] 6% | differentiation response [20] 11.5%

CCOc1cc(C=O)ccc1OCCSc1ccc(C)cc1
92.7%: GFP response, % of DMSO [9, 21]
active: GFP response vs DMSO [4] 168%
93.3%: GFP response, % of DMSO [9, 22]
87.7%: GFP response vs DMSO [6, 21]
inactive: percent of DMSO control GFP [1] 94.6% | GFP response vs DMSO [2] 103% | percent response of DMSO control [3] 77.8% | GFP response, % of DMSO [5] 101% | GFP response vs DMSO [6] 92.9% | GFP response relative to DMSO [7] 131% | GFP response vs DMSO [8] 116% | GFP response, % of DMSO [9] 93.5% | vesicle binding response [10] 185% | inhibition [11] 9.13% | superoxide response (% of plate) [12] 108% | aptamer binding inhibition [13] 4% | response [14] 5.33% | inhibition [15] -9.69% | response [16] 5.17% | binding (% of control) [17] 98.9% | efflux inhibition (fraction of control) [18] 0.08 | inhibition [19] 5% | differentiation response [20] -16.8%
96.4%: GFP response vs DMSO [6, 22]
122%: GFP response relative to DMSO [7, 23]
137%: GFP response relative to DMSO [7, 24]
60.1%: double positive events [10]

CC(=O)Nc1ccc(S(=O)(=O)c2ccc(N)cc2)cc1
102%: GFP response, % of DMSO [9, 22]
106%: GFP response relative to DMSO [7, 24]
inactive: percent of DMSO control GFP [1] 97.9% | GFP response vs DMSO [2] 126% | GFP response vs DMSO [4] 77.6% | GFP response, % of DMSO [5] 85.4% | GFP response vs DMSO [6] 103% | GFP response relative to DMSO [7] 105% | GFP response vs DMSO [8] 102% | GFP response, % of DMSO [9] 102% | vesicle binding response [10] 203% | inhibition [11] 17.1% | superoxide response (% of plate) [12] 110% | aptamer binding inhibition [13] 0% | response [14] -3.74% | inhibition [15] -5.82% | response [16] -1.44% | binding (% of control) [17] 101% | efflux inhibition (fraction of control) [18] 0.05 | inhibition [19] 8% | differentiation response [20] 9.01%
62.6%: double positive events [10]
104%: GFP response vs DMSO [6, 22]
101%: GFP response vs DMSO [6, 21] | GFP response, % of DMSO [9, 21]
active: percent response of DMSO control [3] 136%
103%: GFP response relative to DMSO [7, 23]

N#CCC(N)=C(C#N)C#N
inactive: percent of DMSO control GFP [1] 91.5% | GFP response vs DMSO [2] 120% | percent response of DMSO control [3] 111% | GFP response vs DMSO [4] 82.5% | GFP response, % of DMSO [5] 91.7% | vesicle binding response [10] 188% | inhibition [11] -4.21% | superoxide response (% of plate) [12] 108% | aptamer binding inhibition [13] 9% | response [14] -2.94% | inhibition [15] -8.05% | response [16] 1.3% | binding (% of control) [17] 101% | efflux inhibition (fraction of control) [18] -0.02 | inhibition [19] -45% | differentiation response [20] -5.73%
60.1%: double positive events [10]
